KB-V1 MDR tox: qHTS assay for MDR1-selective chemotherapeutics: Primary screen using the drug-selected MDR subline cells KB-V1; Potency, µM (series often up to 46.1 µM), usual class: cytotoxic; 3.4% of 400,000 active; KB-V1 MDR cells viability, CellTiter-Glo, 72 h; note: nearly all actives have a fitted effect of over 60% in size
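qHTS viability screen in drug-selected KB-V1 MDR cells: 72 h compound treatment at 37 degrees C, ATP luminescence end point.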
HT1080 IDH1KD tx: qHTS for induction of synthetic lethality in tumor cells producing 2HG: qHTS for the HT-1080-IDH1KD cell line | 2% of 360,000 active | AID 686971, 2013 | Potency, µM (titrated, usually from 46.1 µM), hits mostly cytotoxic | HT-1080 IDH1 knockdown viability, ATP luminescence, 48 h
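CellTiter-Glo luminescence after 48 h compound exposure at 37 degrees C of IDH1-knockdown HT-1080 cells in 5% FBS RPMI. %Activity scaled between DMSO wells and cell-free media wells, with curves fitted and assigned curve classes.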
SW480 rereplic: A quantitative high throughput screen for small molecules that induce DNA re-replication in SW480 colon adenocarcinoma cells. SW480 DNA re-replication, Hoechst DNA content imaging, 48 h. Potency, µM (doses to about 46.1 µM), most hits filed as activators. 1.8% of 340,000 active; note: nearly all actives have a fitted effect of over 55% in size
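Image-based read-out: total Hoechst fluorescence of nuclei (405 nm excitation, 500-530 nm emission), with hits raising the fraction of high-intensity nuclei. SW480 colon cells incubated 48 hr with compounds at 37 C.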
MCF10A rereplic: A quantitative high throughput screen for small molecules that induce DNA re-replication in MCF 10a normal breast cells | MCF 10A DNA re-replication, Hoechst nuclear intensity, 48 h | Potency, µM (titrated, usually from 46.1 µM), actives largely listed as activators | 2.9% of 350,000 active | AID 624296, 2012; note: nearly all actives have a fitted effect of over 50% in size
HT1080NT lethal: qHTS for induction of synthetic lethality in tumor cells producing 2HG: qHTS for the HT-1080-NT fibrosarcoma cell line | HT-1080-NT fibrosarcoma viability, CellTiter-Glo ATP luminescence, 48 h | Potency, µM (top dose mostly 46.1 µM), hits mostly cytotoxic | 1.6% of 360,000 active | AID 686970, 2013;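 note: NT is the 2HG producing partner of a matched IDH1 knockdown line; nearly all actives have a fitted effect of over 55% in size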
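Viability by CellTiter-Glo luminescence after 48 h compound exposure at 37C of HT-1080-NT cells (750/well, RPMI, 5% FBS). % activity scaled between DMSO wells and medium-only wells, then curve-fitted and categorized by curve class.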
KB-3-1 tox: qHTS assay for MDR1-selective chemotherapeutics: Primary screen using the parental adenocarcinoma cell KB-3-1; KB-3-1 viability, CellTiter-Glo ATP luminescence, 72 h; 1.4% of 400,000 active; AID 1347075, 2019; Potency, µM (titrated, usually from 46.1 µM), actives largely listed as cytotoxic; note: nearly all actives have a fitted effect of over 60% in size
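Cytotoxicity measured as CellTiter-Glo luminescence after 72 h at 37 C. Compound titrations were pinned onto drug-naive KB-3-1 parental adenocarcinoma cells grown in DMEM with 10% FBS, and normalized data fitted to concentration-response curves.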
A number is an active result; i = inactive; ? = inconclusive; nt = not tested or not shown. Rows were chosen to be rich in hits. Some 7.9% of all compounds tested hit in one or more screens of this group. Calls come from the whole dose curve; as a rule, active = well fitted curve in the direction sought with a large enough effect; inconclusive = small, poorly fitted or top-dose-only effect, or another doubt; inactive = no such curve, though single readings can be large; an effect the other way counts as inactive or inconclusive.

SMILES	KB-V1 MDR tox	HT1080 IDH1KD tx	SW480 rereplic	MCF10A rereplic	HT1080NT lethal	KB-3-1 tox
CCOC(=O)C1(Cc2ccc(OC)cc2)CCN(C(=O)c2cc(C)nn2C)CC1	i	14.6µM	?	i	?	?
Cc1ccccc1OCc1nnc(SCC(=O)NCc2ccccc2)n1C	i	i	i	?	i	i
COc1ccc(-c2nn(C)c3sc(C(=O)N4CCN(c5cc(Cl)ccc5C)CC4)cc23)cc1OC	i	nt	nt	nt	nt	i
Cc1cc(C)cc(NC(=O)CSc2nnc(CN3CCOCC3)n2C)c1	i	i	i	i	i	i
COc1ccccc1CCNC(=O)C(=O)NCC1CCCN1S(=O)(=O)c1ccccc1 (centres undefined)	21µM	?	?	?	?	i
Cc1occc1C(=O)N/N=C/c1ccc(-c2ccccc2)cc1	13µM	6.5µM	i	i	9.2µM	21µM
CC(/C=N/NC(=O)c1ccccc1C)=C\c1ccccc1	i	i	i	i	i	i
Oc1cccc2ccc(/C=C/c3c(F)cccc3Cl)nc12	i	?	18µM	i	i	?
COc1ccc(NC(C)C(=O)Nc2ccc(C#N)cc2)cc1Cl (centres undefined)	21µM	?	i	i	?	i
COc1ccc(-c2ccc(-c3noc(-c4ccccc4C)n3)c(OC)n2)cc1	i	i	i	14.6µM	i	i
CCc1cnc(Nc2nc(C(N)Cc3ccc(Cl)cc3)cs2)nc1 (centres undefined)	i	?	nt	nt	21µM	i
Cc1ccc2c(=O)n3c(nc2c1)C(Cc1ccc(O)cc1)NC(=O)c1cc2ccccc2cc1-3 (centres undefined)	?	6.5µM	nt	nt	5.2µM	16µM
O=C(CCCN1C(=O)/C(=C/c2cccc(Br)c2)SC1=S)Nc1cccnc1	i	?	18µM	18µM	?	?
CCCOC(=O)c1c(NC(=O)C2c3ccccc3Oc3ccccc32)sc2c1CCC(C)C2 (centres undefined)	i	nt	nt	nt	nt	i
COC(=O)c1cc(NC(=O)CN(c2ccccc2)S(=O)(=O)N(C)C)ccc1Cl	i	nt	nt	nt	nt	?
COCc1cc(=O)[nH]c(SCCS(=O)(=O)c2ccc(Cl)cc2Cl)n1	?	i	i	16µM	i	?
NCc1csc(Nc2ncccn2)n1	i	i	nt	nt	i	i
COc1ccc(C2=NN(CN3C(=O)C(=O)c4ccccc43)C(c3ccc(OC)cc3)C2)cc1 (centres undefined)	i	i	5.8µM	i	i	i
Cc1ccc2c(n1)sc1c(-c3ccc(Br)cc3)c(C#N)c(N)nc12	i	i	2.3µM	?	i	i
CCCCN1C=CC(=C2C(=O)c3ccccc3C2=O)C=C1	?	23µM	i	i	16µM	i
O=C(Nc1ccc(C(=O)N2CCCC2)cc1)c1ccccc1F	i	?	i	i	?	?
COc1cc(C(O)c2nc(-c3cccc(C(C)C)c3)cs2)ccc1F (centres undefined)	i	?	nt	nt	?	i
COc1cccc(CNC(=O)Cn2ncc3c4ccccc4n(Cc4ccccc4)c3c2=O)c1	i	nt	nt	nt	nt	i
C=CCn1c(=S)[nH]c2scc(-c3ccc(C)o3)c2c1=O	i	16.4µM	?	16.4µM	13µM	i
Cc1ccc(Cn2c(C(=O)NCc3ccccc3Cl)cc3sccc32)cc1	i	nt	nt	nt	nt	i
COc1ccc(-n2nc3cc(C)c(N)cc3n2)cc1Cl	i	i	14.6µM	3.26µM	i	i
CC[n+]1ccccc1/C=C/c1ccc(N(C)C)cc1	i	18.4µM	i	?	?	1.3µM
Cc1ccc(NC(=O)c2cc(N3C(=O)C=CC3=O)ccc2N2CCOCC2)cc1Cl	i	16µM	?	16µM	i	i
